Molecules are shown by their SMILES. About 83,000 compounds went through this panel and 20% of them were active in at least one assay; those are over-represented in the sample as a whole.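 Assay: single dose, 48 h. Readout: percent growth (0 = no net growth; negative = cell death). Active: <10.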 Activity calls are given as the source filed them.

This assay deals with SK-OV-3 ovarian. As to the kind of experiment: NCI-60 one-dose screen, 48 h (100 = growth as untreated, 0 = no growth, -100 = all killed). Particulars: 10 µM unless noted.
Take `CC(C)[C@]12O[C@H]1[C@@H]1O[C@]13[C@]1(O[C@H]1C[C@H]1c4c(C(=O)c5ccccc5)oc(OC(=O)c5ccccc5)c4CC[C@@]13C)[C@@H]2O`: the growth was 27.3% (inactive). For `CN(C)CC(C(=O)Cc1ccccc1)c1ccccc1` (configuration not stated) the value was 124% (inactive); for `O=C1C=C2C(=CCOC2O)O1` (configuration not stated), 100% (inactive); for `Clc1ccc(N2COOC3(OOC2)C2CC4CC(C2)CC3C4)cc1`, 92.9% (inactive).

For the compound `Nc1ccc2c(c1)Cc1cc(Br)ccc1-2`, the growth is 101% (inactive). With `O=c1[nH]c2ccc([N+](=O)[O-])cc2c(=O)o1` the figure was 102% (inactive). Take `CN1CC(CNC(=O)OCc2ccccc2)CC2c3cccc4c3c(cn4C)CC21` (configuration not stated): the growth was 69% (inactive). With `NC(=O)c1c(Br)n(C2OC(CO)C(O)C2O)c2ncnc(N)c12` (configuration not stated) the figure was -8.9% (active); with `Cc1cc(N(CCCl)CCCl)ccc1/C=N\NC(=O)c1ccncc1`, 95.4% (inactive).

With `COC(=O)CCC1=C(C)c2cc3[n-]c(cc4nc(cc5[n-]c(cc1n2)c(CCC(=O)OC)c5C)C=C4C)cc3C.[Cd+2]`, the growth is 83.5% (inactive).

Regarding `CCCC(C)C1(CC)C(=O)NC(=O)N(C)C1=O` (configuration not stated), the growth was 89.3% (inactive). With `CC(=O)c1ccc(C(=O)NCC2CCC3(CC2)OOC2(CCCCC2)OO3)cc1` the figure was 99.6% (inactive).

(Values after PubChem BioAssay (NCI).)
